Measured values: PubChem BioAssay (Tox21)
Inconclusive results are not listed. Calls of active or inactive are those of the source. Unless noted, the call rests on the fitted dose curve; in most records, active means well fitted curve in the direction sought with a large enough effect in the repeat runs; inconclusive means weak or mixed curves; inactive means no such curve, though single readings can be large; an effect the other way counts as inactive or inconclusive.

Columns and labels:
[1] = qHTS assay to identify small molecule agonists of the sonic hedgehog signaling (Shh) pathway (AID 1259368; calls by dose curve;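 further: NIH/3T3-derived 3T3Gli1-Luc cells carrying a stable Gli1-driven firefly luciferase reporter; series mostly up to about 92 µM; nearly all actives have a fitted effect of over 15% in size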)
Summary of the method: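 Quantitative high-throughput format using a Gli1-driven firefly luciferase reporter line derived from NIH/3T3 cells. After a 24 hr compound treatment at 37 C and 5% CO2, luminescence reported Gli1 response element activity.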

[2] = qHTS assay to identify small molecule antagonists of the sonic hedgehog signaling (Shh) pathway (AID 1259369; calls by dose curve; further: nearly all actives have a fitted effect of over 45% in size)
Summary of the method: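 Stable Gli1-Luc reporter NIH/3T3 clone; quantitative HTS in stimulated mode with conditioned medium. Luminescence measured after 24hr compound treatment at 37 C.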

[3] = target: Estrogen receptor beta (Homo sapiens) (UniProt Q92731); experiment: qHTS assay to identify small molecule agonists of the estrogen receptor beta (ER-beta) signaling pathway (AID 1259377; active means well fitted activation curve with a large enough effect in the signal ratio in the repeat runs, not every such curve was filed as active; the % refers to the signal ratio)
Summary of the method: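 ER-beta-UAS-bla HEK293T (GripTite) cells carrying a UAS-driven beta-lactamase reporter, in medium with 2% charcoal-stripped FBS, were exposed to compounds for 16 hr at 37C; LiveBLAzer B/G FRET substrate was then added and fluorescence read after 2 hours at room temperature.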

[4] = qHTS assay to identify small molecule agonists of the androgen receptor (AR) signaling pathway in the presence of an antagonist - cell viability counter screen (AID 1259379);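 further: MDA-kb2 human breast cancer cells carrying an MMTV luciferase reporter; series mostly up to about 92 µM; nearly all actives have a fitted effect of over 25% in size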
Summary of the method: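 Nilutamide-containing (3.0uM final) MDA-kb2 cultures, 3,000 cells/well, were treated with compounds across 15 concentrations. After 16 hr at 37C with no CO2, cell viability was determined by CellTiter-Fluor fluorescence in the luciferase assay wells.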

[5] = qHTS assay to identify small molecule agonists of the estrogen receptor beta (ER-beta) signaling pathway - cell viability counter screen (AID 1259380); further: nearly all actives have a fitted effect of over 30% in size
Summary of the method: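 Steps: plate ER-beta-UAS-bla HEK293T cells, rest 6 hr; add compounds in DMSO; incubate 16 hr at 37C, 5% CO2; add FRET substrate 2 hr; add CellTiter-Glo, wait 30 min at room temperature; read luminescence.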

[6] = target: Estrogen receptor (Homo sapiens) (UniProt P03372); experiment: qHTS assay to identify small molecule agonists of the estrogen receptor alpha (ER-alpha) signaling pathway in the presence of an antagonist (AID 1259383; calls by dose curve; further: top concentration of the series differs between compounds; nearly all actives have a fitted effect of over 15% in size)
Summary of the method: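 Readout was ERE-driven luciferase luminescence in VM7Luc4E2 cells, which express full-length ER-alpha endogenously. Compounds were tested at 15 concentrations for 22hr alongside 10.0nM ICI-182,780 (final concentration).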

[7] = qHTS assay to identify small molecule agonists of the estrogen receptor alpha (ER-alpha) signaling pathway in the presence of an antagonist - cell viability counter screen (AID 1259386);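 further: series mostly up to about 92 µM; cells exposed to compounds for 22 h at 37 °C before the viability read; nearly all actives have a fitted effect of over 30% in size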
Summary of the method: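 In this counter screen, compound effects on VM7Luc4E2 viability were tested in the presence of the antagonist ICI-182,780 at 10.0nM final. Compounds were dosed at 15 concentrations, exposure lasted 22hr, and the CellTiter-Fluor signal was read.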

[8] = target: Progesterone receptor (Homo sapiens) (UniProt P06401); experiment: qHTS assay to identify small molecule agonists of the progesterone receptor (PR) signaling pathway (AID 1346784; calls by dose curve; further: nearly all actives have a fitted effect of over 30% in size)
Summary of the method: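 PR-UAS-bla HEK 293T cells carrying a UAS-driven beta-lactamase reporter were seeded in medium with 2% charcoal-stripped FBS, preincubated 6 hr at 37C, then exposed to compounds in DMSO for 16 hr; agonism was read by LiveBLAzer B/G FRET fluorescence.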

[9] = target: Progesterone receptor (Homo sapiens) (UniProt P06401); experiment: qHTS assay to identify small molecule antagonists of the progesterone receptor (PR) signaling pathway (AID 1346795; active means well fitted inhibition curve with a large enough effect in the signal ratio in the repeat runs, not every such curve was filed as active; the % refers to the signal ratio)
Summary of the method: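 PR-UAS-bla HEK293T cells carrying a UAS-driven beta-lactamase reporter were plated in medium with 2% charcoal-stripped FBS and rested 6 hr at 37C. Compounds were added with 1 nM R5020 (final) for 16 hr, then FRET substrate loaded 2 hr at room temperature.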

[10] = qHTS assay to identify small molecule antagonists of the progesterone receptor (PR) signaling pathway - cell viability counter screen (AID 1346798); further: series mostly up to about 92 µM; nearly all actives have a fitted effect of over 50% in size
Summary of the method: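 PR-UAS-bla HEK293T cells in medium with 2% charcoal-stripped FBS were treated with compounds plus R5020 for 16 hr at 37C. Cell viability was then read by CellTiter-Glo luminescence after 30 min at room temperature in the same wells.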

[11] = qHTS assay to identify small molecule agonists of the progesterone receptor (PR) signaling pathway - cell viability counter screen (AID 1346799; calls by dose curve; further: nearly all actives have a fitted effect of over 45% in size)
Summary of the method: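 PR-UAS-bla HEK293T cells, 3,000 per well in medium with 2% charcoal-stripped FBS, were preincubated 6 hr at 37C, then exposed to compounds for 16 hr; viability was read as CellTiter-Glo luminescence after 30 min at room temperature.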

[12] = qHTS assay to identify small molecule antagonists of the TGF-beta/Smad signaling pathway - cell viability counter screen (AID 1346824); further: nearly all actives have a fitted effect of over 50% in size
Summary of the method: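 SBE-bla HEK 293T cells, incubated overnight, then compound plus 0.25 ng/mL TGF-beta1 (stock added) for 5 hr at 37 C. Viability was read in the same wells by CellTiter-Glo luminescence after 30 min at room temperature.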

[13] = qHTS assay to identify small molecule agonists of the TGF-beta/Smad signaling pathway - cell viability counter screen (AID 1346829); further: top concentration of the series differs between compounds; nearly all actives have a fitted effect of over 45% in size
Summary of the method: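 HEK 293T SBE-bla line, 5 hr compound exposure at 37 C, multiplexed CellTiter-Glo viability read by luminescence.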

[14] = qHTS assay to identify small molecule agonists of the TGF-beta/Smad signaling pathway (AID 1346859; active means well fitted activation curve with a large enough effect in the signal ratio in the repeat runs, not every such curve was filed as active; the % refers to the signal ratio; further: series mostly up to about 77 µM)
Summary of the method: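 HEK 293T cells stably carrying a beta-lactamase reporter driven by the Smad binding element were seeded overnight, exposed to DMSO-dissolved compounds for 5 hr at 37 C, 5% CO2, then loaded with FRET substrate for 2 hr at room temperature.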

[15] = target: Thyrotropin-releasing hormone receptor (Homo sapiens) (UniProt P34981); experiment: qHTS assay to identify small molecule antagonists of the thyrotropin-releasing hormone receptor (TRHR) signaling pathway (AID 1346877; active means well fitted inhibition curve with a large enough effect in the repeat runs, not every such curve was filed as active; further: series mostly up to about 51 µM)
Summary of the method: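 Kinetic fluorescence (3 min, 1 s resolution) following stimulation with TRH at 1 nM final; HEK293 cells bearing human TRHR; 5 min compound preincubation at RT; concentration-response over 15 points, triplicates.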

[16] = qHTS assay to identify small molecule antagonists of the estrogen receptor beta (ER-beta) signaling pathway - cell viability counter screen (AID 1259382); further: series mostly up to about 92 µM; nearly all actives have a fitted effect of over 55% in size
Summary of the method: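 Viability is scored by CellTiter-Glo luminescence (30 min, room temperature) in ER-beta-UAS-bla HEK293T wells already read for reporter fluorescence. Compound exposure lasts 16 hr at 37C alongside 1nM 17-beta-estradiol in charcoal-stripped serum medium.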

[17] = qHTS assay to identify small molecule agonists or antagonists of the thyroid stimulating hormone receptor (TSHR) signaling pathway - wild type cell line counter screen (AID 1259384; calls by dose curve)
Summary of the method: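 Wild-type Hek293 cells, 800/well, 18 h at 37C, then compound with Ro20-1724 for 30 min RT. cAMP by HTRF (cAMP-d2/anti-cAMP cryptate), 1 h RT, fluorescence read. 15 concentrations, triplicates.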

[18] = target: Thyrotropin receptor (Homo sapiens) (UniProt P16473); experiment: qHTS assay to identify small molecule antagonists of the thyroid stimulating hormone receptor (TSHR) signaling pathway (AID 1259385; calls by dose curve; further: nearly all actives have a fitted effect of over 20% in size)
Summary of the method: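 TSHR-HEK293 cells (800/well) plated 18 h, then compounds with Ro20-1724 and TSH at 1.5 ng/mL final, 30 min at room temperature. cAMP quantified by HTRF (cAMP-d2/anti-cAMP-cryptate, 1 h); 15 concentrations in triplicate.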

Measured: Potency

Estrogen receptor (Homo sapiens), sequence (P03372 whole entry, looked up): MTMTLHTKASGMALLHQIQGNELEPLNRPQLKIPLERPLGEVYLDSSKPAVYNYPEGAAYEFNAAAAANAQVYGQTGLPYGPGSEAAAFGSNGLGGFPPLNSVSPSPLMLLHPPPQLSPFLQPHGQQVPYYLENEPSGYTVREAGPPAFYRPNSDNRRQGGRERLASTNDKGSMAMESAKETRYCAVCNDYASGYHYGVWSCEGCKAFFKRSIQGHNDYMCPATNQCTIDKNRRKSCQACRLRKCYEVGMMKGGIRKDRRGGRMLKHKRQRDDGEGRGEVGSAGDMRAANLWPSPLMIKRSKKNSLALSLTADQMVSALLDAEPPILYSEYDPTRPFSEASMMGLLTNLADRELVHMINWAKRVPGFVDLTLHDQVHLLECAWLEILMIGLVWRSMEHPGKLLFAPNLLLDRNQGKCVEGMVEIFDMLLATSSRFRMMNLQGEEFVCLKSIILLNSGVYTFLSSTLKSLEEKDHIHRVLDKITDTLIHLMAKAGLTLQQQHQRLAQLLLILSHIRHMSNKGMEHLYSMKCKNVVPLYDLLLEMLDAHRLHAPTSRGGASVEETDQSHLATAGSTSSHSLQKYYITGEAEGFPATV
Thyrotropin receptor (Homo sapiens), sequence (P16473 whole entry, looked up): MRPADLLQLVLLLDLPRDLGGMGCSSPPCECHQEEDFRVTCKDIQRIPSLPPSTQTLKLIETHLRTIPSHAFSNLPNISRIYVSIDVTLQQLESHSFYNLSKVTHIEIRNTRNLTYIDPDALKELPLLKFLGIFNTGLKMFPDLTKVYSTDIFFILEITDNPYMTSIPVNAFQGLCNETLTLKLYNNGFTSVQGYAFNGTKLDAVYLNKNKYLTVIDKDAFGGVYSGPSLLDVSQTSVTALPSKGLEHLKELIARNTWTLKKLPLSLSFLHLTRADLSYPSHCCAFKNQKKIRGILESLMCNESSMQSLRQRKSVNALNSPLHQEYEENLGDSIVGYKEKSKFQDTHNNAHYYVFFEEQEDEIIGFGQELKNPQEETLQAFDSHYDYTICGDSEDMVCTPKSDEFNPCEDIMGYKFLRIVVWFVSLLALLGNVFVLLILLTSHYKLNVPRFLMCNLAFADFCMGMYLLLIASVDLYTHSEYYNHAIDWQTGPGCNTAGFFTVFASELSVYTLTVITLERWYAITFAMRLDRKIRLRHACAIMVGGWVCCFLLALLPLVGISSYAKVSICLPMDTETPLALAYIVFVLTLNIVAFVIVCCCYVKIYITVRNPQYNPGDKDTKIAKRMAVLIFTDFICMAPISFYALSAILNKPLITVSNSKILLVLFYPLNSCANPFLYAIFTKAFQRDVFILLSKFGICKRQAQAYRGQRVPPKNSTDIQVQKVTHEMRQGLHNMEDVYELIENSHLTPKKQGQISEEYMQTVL
Progesterone receptor (Homo sapiens), sequence (P06401 whole entry, looked up): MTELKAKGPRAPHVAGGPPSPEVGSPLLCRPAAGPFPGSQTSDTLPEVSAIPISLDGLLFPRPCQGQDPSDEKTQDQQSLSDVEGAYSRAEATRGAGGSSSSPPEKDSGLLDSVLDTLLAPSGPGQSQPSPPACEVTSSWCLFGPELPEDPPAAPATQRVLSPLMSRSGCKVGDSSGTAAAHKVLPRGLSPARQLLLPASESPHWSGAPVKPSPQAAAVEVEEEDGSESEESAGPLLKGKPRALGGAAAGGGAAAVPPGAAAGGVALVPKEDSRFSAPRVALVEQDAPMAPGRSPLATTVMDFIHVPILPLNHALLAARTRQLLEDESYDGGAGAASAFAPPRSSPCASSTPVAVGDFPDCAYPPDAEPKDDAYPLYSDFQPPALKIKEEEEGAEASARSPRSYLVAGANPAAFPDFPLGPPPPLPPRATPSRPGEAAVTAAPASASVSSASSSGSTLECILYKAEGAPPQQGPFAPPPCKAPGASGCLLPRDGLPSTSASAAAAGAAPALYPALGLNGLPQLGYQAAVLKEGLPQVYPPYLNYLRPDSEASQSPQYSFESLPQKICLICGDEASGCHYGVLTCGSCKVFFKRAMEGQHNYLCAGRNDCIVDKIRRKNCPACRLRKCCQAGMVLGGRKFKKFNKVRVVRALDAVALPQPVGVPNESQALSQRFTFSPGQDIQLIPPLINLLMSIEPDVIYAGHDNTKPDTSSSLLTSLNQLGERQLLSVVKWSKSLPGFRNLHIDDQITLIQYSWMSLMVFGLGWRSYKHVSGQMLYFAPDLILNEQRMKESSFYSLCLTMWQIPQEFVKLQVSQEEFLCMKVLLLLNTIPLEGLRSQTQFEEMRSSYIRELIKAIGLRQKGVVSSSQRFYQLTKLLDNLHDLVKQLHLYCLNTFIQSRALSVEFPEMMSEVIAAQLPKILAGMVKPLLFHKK
Thyrotropin-releasing hormone receptor (Homo sapiens), sequence (P34981 whole entry, looked up): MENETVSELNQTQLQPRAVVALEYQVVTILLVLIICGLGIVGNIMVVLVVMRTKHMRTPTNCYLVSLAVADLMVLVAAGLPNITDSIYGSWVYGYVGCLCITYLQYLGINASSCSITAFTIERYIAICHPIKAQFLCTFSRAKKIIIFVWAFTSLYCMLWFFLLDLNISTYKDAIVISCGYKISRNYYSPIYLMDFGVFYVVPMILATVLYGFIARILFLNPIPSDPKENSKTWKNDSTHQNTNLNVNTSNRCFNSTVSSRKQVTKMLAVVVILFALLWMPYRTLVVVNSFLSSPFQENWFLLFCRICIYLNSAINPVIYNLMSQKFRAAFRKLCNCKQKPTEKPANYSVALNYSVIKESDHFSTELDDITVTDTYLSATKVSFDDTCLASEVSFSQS
Estrogen receptor beta (Homo sapiens), sequence (Q92731 whole entry, looked up): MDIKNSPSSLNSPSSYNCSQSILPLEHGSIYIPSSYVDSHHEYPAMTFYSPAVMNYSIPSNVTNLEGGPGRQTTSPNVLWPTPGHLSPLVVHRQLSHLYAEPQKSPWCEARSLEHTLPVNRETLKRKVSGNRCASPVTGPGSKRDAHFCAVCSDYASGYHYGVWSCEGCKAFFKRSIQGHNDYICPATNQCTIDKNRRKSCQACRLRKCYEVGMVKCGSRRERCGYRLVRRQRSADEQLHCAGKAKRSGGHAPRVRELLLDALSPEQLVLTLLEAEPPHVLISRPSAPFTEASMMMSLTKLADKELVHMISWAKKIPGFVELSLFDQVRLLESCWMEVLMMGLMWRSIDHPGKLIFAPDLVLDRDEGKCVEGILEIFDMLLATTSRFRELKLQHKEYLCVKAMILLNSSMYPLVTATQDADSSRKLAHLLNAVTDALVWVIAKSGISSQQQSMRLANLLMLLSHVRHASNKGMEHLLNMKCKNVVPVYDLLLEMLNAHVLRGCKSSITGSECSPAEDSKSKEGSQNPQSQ

C=C(C)C(=O)OCCOP(=O)(O)OCCOC(=O)C(=C)C
inactive: [1] | [2] | [3] | [4] | [5] | [6] | [7] | [8] | [9] | [10] | [11] | [12] | [13] | [14] | [15]

FC(F)(F)c1ccccc1-n1ccnc1
inactive: [1] | [2] | [4] | [5] | [16] | [7] | [8] | [9] | [11] | [12] | [13] | [14] | [15]

Cc1ccccc1N=O
inactive: [1] | [2] | [4] | [5] | [16] | [17] | [18] | [7] | [8] | [9] | [10] | [11] | [12] | [13] | [14] | [15]

CCNC(=O)C1CC(C)CCC1C(C)C (centres undefined)
inactive: [1] | [2] | [4] | [5] | [16] | [6] | [17] | [18] | [8] | [9] | [10] | [11] | [12] | [13] | [14] | [15]

Cc1cc(NC(=O)C2=C(O)c3ccccc3S(=O)(=O)N2C)no1
inactive: [1] | [2] | [4] | [5] | [16] | [17] | [18] | [7] | [8] | [9] | [10] | [11] | [12] | [13] | [14] | [15]

CCOc1cc(NC(C)=O)ccc1C(=O)OC
inactive: [1] | [2] | [4] | [5] | [16] | [6] | [18] | [7] | [8] | [9] | [10] | [11] | [12] | [13] | [14] | [15]

Nc1cccc(O)c1
inactive: [1] | [2] | [4] | [5] | [16] | [6] | [17] | [18] | [8] | [9] | [10] | [11] | [12] | [13] | [14] | [15]

Cc1cccc(C)c1OCC(C)N (centres undefined)
inactive: [1] | [2] | [4] | [5] | [16] | [6] | [17] | [18] | [7] | [8] | [9] | [10] | [12] | [13] | [14] | [15]
